Measurements reported in PubChem BioAssay (NCI).
This is part of a sample that, as a whole, favours compounds with a hit. Of some 79,000 tested, about 15% had one in any assay. Activity calls are given as the source filed them. Rule as the data show it: active = growth inhibition above about 70%; inactive = the rest.

Experiments:
[1] = NCI Yeast Anticancer Drug Screen. Data for the rad52 strain (AID 147);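 also: 0% = growth of vehicle-treated control cultures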; details: S. cerevisiae rad52 mutant growth inhibition, hits give high values
In short: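 Read-out: growth inhibition versus vehicle-treated controls. Cells were a DNA repair-deficient yeast strain treated with compounds.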

[2] = NCI Yeast Anticancer Drug Screen. Data for the wt1 strain (AID 149);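 also: 0% = growth of vehicle-treated wt1 cultures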; details: S. cerevisiae wt1 strain (SPY 50644) growth inhibition, hits give high values
In short: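 Vehicle-normalised growth inhibition; strain wt1; compound exposure.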

[3] = NCI Yeast Anticancer Drug Screen. Data for the rad50EPP+ strain (AID 151);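 also: 0% = growth of vehicle-treated control cultures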; details: S. cerevisiae rad50 mutant strain, hits give high values
In short: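 Growth inhibition read against vehicle controls in rad50EPP+ yeast, a strain altered in DNA damage repair, after compound exposure.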

[4] = NCI Yeast Anticancer Drug Screen. Data for the mgt1 strain (AID 153); details: S. cerevisiae mgt1 mutant growth inhibition, hits give high values
In short: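 mgt1 yeast grown with test compound; read-out is growth inhibition versus vehicle-treated cultures.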

[5] = NCI Yeast Anticancer Drug Screen. Data for the rad50 strain (AID 155);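 also: 0% = growth of vehicle-only cultures of the same strain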; details: S. cerevisiae rad50 strain growth inhibition, hits give high values
In short: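 A DNA repair-deficient yeast mutant serves as the test organism; compound-induced growth inhibition is calculated against vehicle-treated cells.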

[6] = NCI Yeast Anticancer Drug Screen. Data for the mec2-1 strain (AID 157); details: S. cerevisiae mec2-1 strain, hits give high values
In short: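 Yeast mec2-1 mutant treated with compound. Readout: growth inhibition vs vehicle controls.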

[7] = NCI Yeast Anticancer Drug Screen. Data for the rad14 strain (AID 159);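 also: 0% = growth of vehicle-treated control cultures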; details: S. cerevisiae rad14 strain growth inhibition, hits give high values
In short: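 Vehicle-treated cultures served as the baseline for growth inhibition of a DNA repair-mutant yeast strain exposed to each compound.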

[8] = NCI Yeast Anticancer Drug Screen. Data for the sgs1 mgt1 strain (AID 161);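 also: 0% = growth of cultures given vehicle only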; details: S. cerevisiae sgs1 mgt1 strain, hits give high values
In short: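 Inhibition of yeast growth, normalised to vehicle-treated controls, is reported for a strain bearing genetic alterations in DNA damage repair.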

[9] = NCI Yeast Anticancer Drug Screen. Data for the CLN2oe strain (AID 163);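 also: 0% = growth of vehicle-only control cultures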; details: S. cerevisiae CLN2oe strain, hits give high values
In short: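 Read-out: yeast growth inhibition, expressed relative to vehicle-only controls. The strain bears an engineered cell-cycle alteration.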

[10] = NCI Yeast Anticancer Drug Screen. Data for the cln2 rad14 strain (AID 165);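 also: 0% = growth equal to vehicle treated cultures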; details: S. cerevisiae cln2 rad14 strain, hits give high values
In short: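 cln2 rad14 yeast strain; compound exposure; growth inhibition read vs vehicle controls.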

[11] = NCI Yeast Anticancer Drug Screen. Data for the bub3 strain (AID 167); details: S. cerevisiae bub3 mutant strain, hits give high values
In short: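 Inhibition values come from growth of compound-treated mutant yeast normalised to vehicle-treated controls.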

[12] = NCI Yeast Anticancer Drug Screen. Data for the wt2 strain (AID 169);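 also: 0% = growth of vehicle-treated yeast cultures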; details: S. cerevisiae wt2 strain growth inhibition, hits give high values
In short: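 Read-out: growth inhibition versus vehicle-treated control cultures after compound exposure of the yeast strain.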

[13] = NCI Yeast Anticancer Drug Screen. Data for the mlh1 strain (AID 171);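 also: 0% = growth of vehicle-treated control cultures of the same strain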; details: S. cerevisiae mlh1 strain growth inhibition, hits give high values
In short: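 Read-out: growth inhibition versus vehicle controls. Strain: engineered yeast with a defined DNA repair or cell cycle defect, compound-treated.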

[14] = NCI Yeast Anticancer Drug Screen. Data for the sgs1 strain (AID 173);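 also: 0% = growth of vehicle-only control cultures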; details: S. cerevisiae sgs1 mutant, hits give high values
In short: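 Read-out: yeast growth inhibition relative to vehicle controls, following compound exposure of a strain with a defined DNA repair/cell cycle alteration.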

[15] = NCI Yeast Anticancer Drug Screen. Data for the mlh1 rad18 strain (AID 175); details: S. cerevisiae mlh1 rad18 strain growth inhibition, hits give high values
In short: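 Yeast w/ defined DNA-repair lesions; compound exposure; growth vs vehicle controls → % inhibition.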

[16] = NCI Yeast Anticancer Drug Screen. Data for the rad18 strain (AID 177); details: S. cerevisiae rad18 mutant growth inhibition, hits give high values
In short: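 Readout: growth inhibition vs vehicle controls. Cells: genetically altered yeast strain, DNA repair defect.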

[17] = at 5.0 µM (retest, dose inferred, filed as 0.5)
[18] = at 50.0 µM (retest, dose inferred, filed as 5.0)

Measured: growth inhibition

CC(C)(CN1CCCCC1)C(=O)CC(SCCS(=O)(=O)O)c1ccc(Br)cc1 (stereo not drawn)
active: [5]; at 50.0 µM 73.8% | [11]; at 50.0 µM 74.7%
inactive: [1]; at 1.2 µM 1% | [1]; at 3.7 µM 6% | [1]; at 11.0 µM 9% | [1]; at 33.0 µM 22% | [1]; at 100.0 µM 54% | [2]; at 1.2 µM 3% | [2]; at 3.7 µM 6% | [2]; at 11.0 µM 9% | [2]; at 33.0 µM 11% | [2]; at 100.0 µM 24% | [3]; at 1.2 µM -2% | [3]; at 3.7 µM -4% | [3]; at 11.0 µM -4% | [3]; at 33.0 µM 0% | [3]; at 100.0 µM 14% | [4]; at 1.2 µM -1% | [4]; at 3.7 µM 0% | [4]; at 11.0 µM 8% | [4]; at 33.0 µM 21% | [4]; at 100.0 µM 59% | [5]; at 1.2 µM -2% | [5]; at 3.7 µM -5% | [5]; [17] 13% | [5]; at 11.0 µM -1% | [5]; at 33.0 µM 24% | [5]; [18] 32% | [5]; at 100.0 µM 50% | [6]; at 1.2 µM 1% | [6]; at 3.7 µM 6% | [6]; [17] -7% | [6]; at 11.0 µM 14% | [6]; at 33.0 µM 18% | [6]; [18] 11% | [6]; at 50.0 µM 52.9% | [6]; at 100.0 µM 36% | [7]; at 1.2 µM 6% | [7]; at 3.7 µM 19% | [7]; at 11.0 µM 42% | [7]; at 33.0 µM 39% | [7]; at 100.0 µM 51% | [8]; [17] 5% | [8]; [18] 4% | [8]; at 50.0 µM 68.5% | [9]; at 1.2 µM 2% | [9]; at 3.7 µM 4% | [9]; at 11.0 µM 13% | [9]; at 33.0 µM 25% | [9]; at 100.0 µM 33% | [10]; [17] 13% | [10]; [18] 26% | [10]; at 50.0 µM 56.7% | [11]; at 1.2 µM 1% | [11]; at 3.7 µM 6% | [11]; [17] -4% | [11]; at 11.0 µM 17% | [11]; at 33.0 µM 29% | [11]; [18] 56% | [11]; at 100.0 µM 61% | [12]; at 1.2 µM 1% | [12]; at 3.7 µM 3% | [12]; at 11.0 µM 11% | [12]; at 33.0 µM 24% | [12]; at 100.0 µM 46% | [13]; at 1.2 µM 3% | [13]; at 3.7 µM 6% | [13]; at 11.0 µM 17% | [13]; at 33.0 µM 26% | [13]; at 100.0 µM 52% | [14]; at 1.2 µM 2% | [14]; at 3.7 µM 11% | [14]; at 11.0 µM 28% | [14]; at 33.0 µM 42% | [14]; at 100.0 µM 62% | [15]; [17] 3% | [15]; [18] 21% | [15]; at 50.0 µM 65.2% | [16]; at 1.2 µM 2% | [16]; at 3.7 µM 15% | [16]; at 11.0 µM 29% | [16]; at 33.0 µM 25% | [16]; at 100.0 µM 55%
